Screening data (PubChem)
PI5P4Ka inh = PI5P4K alpha (human) kinase inhibition; PI5P4Kalpha enzyme, ADP-Glo luminescence, 60 min; active compounds read low; max response, %; 330,000 tested, 1.2% active; AID 652105; active = max response of -50% or lower; inconclusive = between -30% and -50%; inactive = -30% or higher; also: value at the top dose of about 77 µM; % is scaled to controls: 0 for no effect and ±100 for the full control effect
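Controls without substrate or without enzyme flank wells where PI5P4Kalpha converts substrate using 5 microM ATP (final). Incubation lasts 60 minutes at room temperature; ADP formed is read by ADP-Glo luminescence.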
G9a inh = G9a (human) methyltransferase inhibition; G9a H3K9 monomethylation, AlphaScreen, 2 h; Potency, µM (highest dose often 102 µM), for the others: top-dose activity, negative = inhibition, hits mostly inhibitors; 350,000 tested, 8.8% active; AID 504332; also: potency is read from the fitted curve at half-maximal effect; % is scaled to controls: 0 for no effect and ±100 for the full control effect; nearly all actives have a fitted effect of over 75% in size
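AlphaScreen detection with an anti-monomethyl H3K9 antibody quantified product after a 2 h room-temperature reaction containing 500 nM biotinylated H3K9 peptide, 20 µM SAM and 20 nM enzyme, which had been preincubated 15 min with compound.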
PLK1 PBD inh = inhibitors of human PLK1 polo-box domain binding; P53350; Plk1 PBD binding of FITC phosphopeptide, fluorescence polarization; Potency, µM, without a hit: max response, negative = inhibition, most hits filed as inhibitors; 360,000 tested, 2.8% active; AID 720504; also: potency is read from the fitted curve at half-maximal effect; series mostly up to about 57 µM; % is scaled to controls: 0 for no effect and ±100 for the full control effect; nearly all actives have a fitted effect of over 65% in size
JMJD2A Tudor inh = blocks the human JMJD2A Tudor domain; AlphaScreen JMJD2A-Tudor / H3K4me3 peptide binding; Potency, µM (series often up to 114 µM), inactives show at the top dose activity change, negative = inhibition, hits mostly inhibitors; 390,000 tested, 4.4% active; also: potency is read from the fitted curve at half-maximal effect; % is scaled to controls: 0 for no effect and ±100 for the full control effect; nearly all actives have a fitted effect of over 50% in size
BAZ2B block = blocks human BAZ2B. Q9UIF8. AlphaScreen BAZ2B-H3K14Ac peptide displacement. Potency, µM (titrated, usually from 114 µM), for inactives: top-dose activity change, negative = inhibition, most hits filed as inhibitors. 360,000 tested, 4.4% active. AID 504333; also: potency is read from the fitted curve at half-maximal effect; % is scaled to controls: 0 for no effect and ±100 for the full control effect; nearly all actives have a fitted effect of over 60% in size
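Protein-peptide AlphaScreen: BAZ2B 50 nM, b-H3K14Ac 50 nM, 1x PBS pH 7.4 + 0.01% Tween-20. Preincubation 30 min RT; cpd 30 min RT (top 110 uM); beads 20 min RT, light-protected.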
HP1b binding inh = HP1-beta chromodomain-methylated histone interaction inhibition. P83916. AlphaScreen HP1-beta / biotin-H3K9me3 peptide binding. Potency, µM (titrated, usually from 114 µM), without a hit: top-dose activity change, negative = inhibition, most hits filed as inhibitors. 390,000 tested, 0.56% active. AID 540317; also: potency is read from the fitted curve at half-maximal effect; nearly all actives have a fitted effect of over 70% in size
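AlphaScreen: HP1-beta (50 nM) preformed 30 min with biotin-H3(1-18)K9me3 peptide (50 nM) in PBS pH 7.4, 0.01% Tween-20. Compound added for 30 min at RT, then streptavidin donor/nickel chelate acceptor beads (10 ug/mL) for 30 min.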
* marks the source's active call; other numbers are inactive results; u = inconclusive; x = no result given; ! = a repeat was not active; [ ] = another dose, or the depositor's remark. Sampled rows, rich in hits. Any-hit rate of the full collection: about 12%. Unless noted, calls follow the shape of the dose curve; as a rule, active = well fitted curve in the direction sought with a large enough effect; inconclusive = small, poorly fitted or top-dose-only effect, or another doubt; inactive = no such curve, though single readings can be large; an effect the other way counts as inactive or inconclusive.

SMILES	PI5P4Ka inh	G9a inh	PLK1 PBD inh	JMJD2A Tudor inh	BAZ2B block	HP1b binding inh
COCCn1c(C)cc(/C=C2\NC(=S)N(C)C2=O)c1C	0	10µM*	-11%	-51%	50µM*	u
COc1cc(OC)cc(-c2n[nH]c(=S)n2-c2cc(OC)ccc2OC)c1	x	u	-9%	7.9µM*	-1%	20%
COC(=O)CNC(=O)c1ccc(NS(=O)(=O)c2cc([N+](=O)[O-])ccc2Cl)cc1	-2	56µM*	-22%	-15%	16%	11%
O=C(Nc1nnc(Cc2ccccc2)s1)c1ccco1	x	u	-2%	-1%	4%	26%
COc1ccccc1-n1c(CNC(=O)c2ccc(S(=O)(=O)N3CCCCC3)cc2)n[nH]c1=S	2	22µM*	-11%	8.9µM*	-16%	20%
COc1ccccc1-c1n[nH]c(=S)n1-c1ccccc1	2	2.5µM*	-20%	7.9µM*	-27%	37%
O=C(NCC(c1cccnc1)N1CCc2ccccc21)c1ccc(F)c(F)c1 (stereo not drawn)	x	3%[59 µM]	x	-11%	0%	29%
O=c1cc(CO)oc(CN2CCN(Cc3ccccc3)CC2)c1O	-2	50µM*	-8%	u	u	11%
CC1(C)C2CCC1(C)C(NCC(O)COc1ccc(C#N)cc1)C2 (stereo not drawn)	-11	u	2%	13µM*	25µM*	-23%
O=[N+]([O-])c1ccc(O)c(-c2nc(-c3ccccc3)c(-c3cccs3)[nH]2)c1	x	35%[0.501 µM]	-6%	45µM*	35µM*	u
NC(=S)N/N=C1\c2ccccc2-c2c(C(=O)O)cccc21	-10	28µM*	u	-12%	-10%	-1%
COc1cccc(NC(=O)CN(C)C(=O)c2cccc(S(=O)(=O)N3c4ccccc4CC3C)c2)c1 (stereo not drawn)	2	16µM*	7%	-27%	2%	10%
CN1/C(=C/C=C/c2n(C)c3cc([N+](=O)[O-])c([N+](=O)[O-])cc3[n+]2C)C(C)(C)c2ccccc21	u	x	4%	x	x	x
O=C(COC(=O)c1cccc(Br)c1)NCc1ccco1	u	x	-14%	18µM*	x	u
COc1ccc(Cn2c(=S)[nH]c3ccccc32)cc1	-2	1.8µM*	-7%	-23%	-30%	33%
COc1ccc(C(=O)Nc2cccc(-c3cn4ccsc4n3)c2)c(OC)c1	x	-5%[59 µM]	x	-30%	u	-9%[57 µM]
COc1ccccc1N1CCN(C(=O)c2ccc(CN3CCc4ccccc4C3)cc2)CC1	x	-7%[59 µM]	-1%	u	-1%	7%
Cc1cc(C)c(S(=O)(=O)/N=C2\C=CC(=O)C(Cl)=C2)c(C)c1	x	7.9µM*	28µM*	32µM*	-12%	u
CN(CC(=O)Nc1ccccc1Cl)C(=O)C1CSC2(C)CCC(=O)N12 (stereo not drawn)	6	3%[12.7 µM]	-6%	-13%	-2%	24%
Cc1ccc(-c2cn(C[C@H]3CC[C@@H]([C@@H]4CC[C@H](Cn5cc(-c6ccc(C)cc6)nn5)O4)O3)nn2)cc1	-2	x	2%	-16%	39%	41%
CC(=O)N1CCOc2ccc(S(=O)(=O)N(C)c3cccc(C)c3)cc21	11	-17%	-17%	10%	u	34%
COc1cccc(C(=O)NC(c2ccccc2)C2CCCC2)c1 (stereo not drawn)	u	3%	11µM*	22µM*	1%	1%
Cc1c(P(=S)(c2ccccc2)c2ccccc2)c2ccccc2n1Cc1ccccc1	x	x	x	-6%	x	x
O=C(CCNS(=O)(=O)c1ccc(OC(F)(F)F)cc1)NCCc1c[nH]c2ccccc12	-1	5%[59 µM]	-6%	-17%	2%	9%
CCOc1ccccc1CNc1ccc(N2CCOCC2)c(C(=O)O)c1	x	-15%	-5%	-13%	4%	8%
SMILES	PI5P4Ka inh	G9a inh	PLK1 PBD inh	JMJD2A Tudor inh	BAZ2B block	HP1b binding inh
O=C1S/C(=C\c2ccccn2)C(=O)N1Cc1ccccc1F	-4	18µM*	-4%	-20%	6%	1%
CCOc1cc(C(=O)Nc2cc3c(cc2N2CCOCC2)n(C)c(=O)n3C)cc(OCC)c1OCC	-1	14%	13µM*	25µM*!	-33%	17%
COc1ccc(C(=S)N2CCOCC2)cc1OC(=O)c1cccc([N+](=O)[O-])c1	2	-2%	-11%	u	-3%	-4%
Cc1ccc(-n2c([S-])c(C(=O)Nc3ccc(OC(F)F)cc3)[n+]3ccc(C(=O)NCCO)cc23)cc1C	-6	10µM*	-20%	-10%	-37%	10%
O=C(COC(=O)c1cn(-c2ccccc2)nc1-c1ccccc1)c1cccc([N+](=O)[O-])c1	2	u	-6%	-18%	-2%	-7%
O=C(Nc1cccc(Cl)c1)c1ccc2ncsc2c1	0	7%	-12%	0%	17%	20%
CCn1ccc2cc(S(=O)(=O)N3CCCN(C(=O)NCCOC)CC3)ccc21	x	-4%[59 µM]	x	5%	5%	26%[57 µM]
Cc1ccnc2nc(C(=O)Nc3nccs3)nn12	0	u	1%	10µM*	u	28%
CCOC(=O)c1c(N)sc(=S)c2c1CCC2	u	u	u	u	45µM*	u
O=C(O)c1cc(NCc2c(F)cccc2Cl)ccc1N1CCOCC1	x	13µM*	-12%	-2%	9%	9%
Cc1ccc2c(c1)c1c(c(=O)n(Cc3ccccc3)c(=O)n1CC(=O)Nc1ccccc1F)n2C	x	-8%[59 µM]	x	-15%	-4%	-4%
NS(=O)(=O)c1ccc(NC2=CC(=O)C(=O)c3ccccc32)cc1	-28	x	27µM*	22µM*	u	-8%
COc1cc(C(C[N+](=O)[O-])c2c(C)cc3ccccn23)ccc1O (stereo not drawn)	1	32µM*	-5%	u	28µM*	u
CCOC(=O)C1=C(C)NC(=O)NC1c1ccc(N(CC)CC)cc1 (stereo not drawn)	2	45µM*	-4%	u	-37%	10%
Cc1cc(C)c(OCCCNC2CCCC2)c(Br)c1	2	x	1%	79µM*	u	6%
Cc1cccc(Cn2c(=O)n(Cc3ccccc3)c(=O)c3sc4ccccc4c32)c1	x	1%[59 µM]	x	4%	1%	24%
COc1ccc(N2CCN(c3ccc(N4C(=O)CC(C)C4=O)cc3[N+](=O)[O-])CC2)cc1 (stereo not drawn)	4	40µM*	8%	u	u	-29%
Cc1ccc(NC(=O)CSc2ccc(-c3ccco3)nn2)cc1	-16	40µM*	-11%	-8%	-1%	8%
CC(C)c1ccc(C(C(=O)NC2CCCCC2)N(C(=O)c2csnn2)C2CC2)cc1 (stereo not drawn)	4	8%	-4%	-19%	u	5%
CCN(CCO)Cc1csc2cccc(Br)c12	-3	-12%	-8%	6%	-34%	36%
COc1ccc(OC)c(-c2cc(C3CCN(c4ncccc4[N+](=O)[O-])CC3)[nH]n2)c1	13	35µM*	0%	25µM*	13µM*	u
